Compound activity as filed in PubChem.
pS6 MEF inh – reduces mTORC1 signaling in Tsc2 and p53 null MEF cells. Tsc2-/- p53-/- MEF, phospho-rpS6 immunofluorescence/PI, 24 h. Potency, µM (doses to about 38.3 µM), inactives show top-dose activity change, negative = inhibition, usual class: inhibitors. 0.78% of 44,000 active. AID 493208;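 also: potency is read from the fitted curve at half-maximal effect; plate controls were DMSO for no effect and rapamycin for full effect; nearly all actives have a fitted effect of over 50% in size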
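Compounds act on Tsc2-/-, p53-/- fibroblasts carrying an empty vector for 24 h before fixation and dual staining for phospho-S6 and DNA (propidium iodide). Values are percentages of cells above a rapamycin-defined pS6/PI threshold.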
OvCa metastasis – inhibitors of ovarian cancer cell adhesion and invasion in omental model; AID 1963576; SKOV3ip1-GFP adhesion/invasion on 3D omental model, fluorescence; 0.1% of 46,000 active; Potency, µM (series often up to 45.8 µM), without a hit: top-dose activity change, negative = inhibition, usual class: inhibitors;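 also: potency is read from the fitted curve at half-maximal effect; plate controls were DMSO wells for no effect and tomatine positive control wells for full effect; nearly all actives have a fitted effect of over 65% in size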
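qHTS, 4-pt dose (0.36-46 umol/L); SKOV3ip1-GFP, 1,200 cells/well, no FBS; primary omental fibroblast/mesothelial co-culture 48 h pre-grown; 2 h RT + 16 h 37 C; PBS wash, 4% PFA; GFP count 488/509 nm.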
PMP22 txn – modulators of PMP22 gene transcription in S16 Schwann cells | AID 1508649 | Potency, µM (highest dose often 57.5 µM), for inactives: at the top dose activity change, negative = inhibition, actives largely listed as inhibitors | S16 Pmp22-F2sN Schwann cells, FLuc/NLuc coincidence luminescence, 24 h | 2% of 43,000 active; active = clear falling dose curves in both reporters; inconclusive = both reporters move, but less clearly or upward; inactive = either reporter flat; the % is the NLuc reporter signal; also: potency is read from the fitted curve at half-maximal effect; % is scaled to controls: 0 for no effect and ±100 for the full control effect
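Schwann cells carrying the coincidence reporter were exposed to library compounds for 24 h at 37C, then lysed and read for FLuc and, after quenching, NLuc luminescence on a CCD imager.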
p53null 39C kill – p53 null cell cytotoxicity, nonpermissive temperature; H1299 p53-null (neo) cells, 39C, ATPlite viability, 24 h; AID 904; Potency, µM (titrated, usually from 46.1 µM), for inactives: at the highest dose activity, negative = cell killing, usual class: cytotoxic; 0.97% of 55,000 active;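 also: potency is read from the fitted curve at half-maximal effect; 0% = DMSO only and -100% = full killing by 100 µM tamoxifen; nearly all actives have a fitted effect of over 50% in size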
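Temperature-shift cytotoxicity format: compound titrations on p53-null or A138V-expressing H1299 cells held 24 hr at 39C, cell ATP then measured, AC50 from Hill model.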
S16 F2sN tox – cytotoxicity in S16 Pmp22-F2sN Schwann cells | Potency, µM (series often up to 57.5 µM), for inactives: top-dose activity change, negative = cytotoxicity, hits mostly cytotoxic | 0.48% of 43,000 active | S16 Pmp22-F2sN Schwann cells viability, CellTiter-Glo, 24 h | AID 1508642; also: potency is read from the fitted curve at half-maximal effect; % is scaled to controls: 0 for no effect and ±100 for the full control effect; nearly all actives have a fitted effect of over 65% in size
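Viability was measured by CellTiter-Glo luminescence (15 min, room temperature). This followed 24 h at 37 °C of compound exposure (23 nL pin transfer) in S16 Pmp22-F2sN Schwann cells, 500-1,000 per well.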
p53null 32C kill – p53 null cell cytotoxicity, permissive temperature; H1299-neo p53 null cells, ATP luminescence, 24 h, 32C; Potency, µM (series often up to 46.1 µM), without a hit: at the highest dose activity change, negative = cytotoxicity, most hits filed as cytotoxic; 0.62% of 55,000 active; AID 903;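 also: potency is read from the fitted curve at half-maximal effect; 0% = DMSO only and -100% = full killing by 100 µM tamoxifen; nearly all actives have a fitted effect of over 55% in size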
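H1299-neo (p53-null) cells, 600/well, were pre-incubated overnight at 37C, then exposed to compounds at up to 46 uM for 24 hr at 32C. Viability was measured as ATP content by luminescence, and AC50 values came from Hill fits.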
NLuc saturating – inhibits NanoLuc at saturating substrate, PMP22 counter-screen | Potency, µM (titrated, usually from 57.5 µM), without a hit: at the highest dose activity change, negative = inhibition, hits mostly inhibitors | shares compounds with PMP22 txn | Secreted NLuc enzyme (filtered S16 cell medium), Nano-Glo luminescence | 4% of 690 active; also: potency is read from the fitted curve at half-maximal effect; % is scaled to controls: 0 for no effect and ±100 for the full control effect
NLuc Km ctr – NanoLuc inhibition at Km substrate, PMP22 artifact check | shares compounds with PMP22 txn | secreted NLuc enzyme, coelenterazine luminescence, Km conditions | Potency, µM (highest dose often 57.5 µM), without a hit: at the highest dose activity change, negative = inhibition, hits mostly inhibitors | 5% of 690 active | AID 1508639; also: potency is read from the fitted curve at half-maximal effect; % is scaled to controls: 0 for no effect and ±100 for the full control effect
FLuc counter – counter-screen for PMP22 expression modulators: firefly luciferase inhibition; 690 tested, under 10 active; AID 1508640; shares compounds with PMP22 txn; Potency, µM (highest dose often 57.5 µM), for inactives: at the highest dose activity, negative = inhibition, hits mostly inhibitors; purified P. pyralis FLuc, luminescence, 10 min; also: % of control where 0% means no effect
Target sequence (P08659 whole entry, looked up): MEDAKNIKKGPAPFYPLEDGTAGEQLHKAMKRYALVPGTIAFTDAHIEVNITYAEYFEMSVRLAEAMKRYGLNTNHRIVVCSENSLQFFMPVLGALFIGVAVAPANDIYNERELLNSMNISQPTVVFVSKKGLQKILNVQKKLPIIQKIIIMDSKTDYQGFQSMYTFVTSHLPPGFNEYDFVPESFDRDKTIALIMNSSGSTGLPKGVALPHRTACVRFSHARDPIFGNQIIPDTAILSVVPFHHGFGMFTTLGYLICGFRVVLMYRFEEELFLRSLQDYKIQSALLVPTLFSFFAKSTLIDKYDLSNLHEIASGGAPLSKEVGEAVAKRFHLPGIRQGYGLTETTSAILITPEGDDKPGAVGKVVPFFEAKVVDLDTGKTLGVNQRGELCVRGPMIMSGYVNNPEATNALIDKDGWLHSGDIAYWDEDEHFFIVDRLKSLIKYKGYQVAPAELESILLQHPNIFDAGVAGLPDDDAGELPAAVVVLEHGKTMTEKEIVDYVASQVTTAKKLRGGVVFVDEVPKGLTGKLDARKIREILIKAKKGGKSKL
S16 F2sN tox cnf – confirmation of cytotoxicity in S16 Pmp22-F2sN Schwann cells (luciferase reporters placed in the Pmp22 gene). 7% of 690 active. S16 Schwann cells viability, CellTiter-Glo ATP luminescence, 24 h. Potency, µM (top dose mostly 57.5 µM), without a hit: top-dose activity change, negative = viability loss, most hits filed as cytotoxic. shares compounds with PMP22 txn; also: potency is read from the fitted curve at half-maximal effect; % is scaled to controls: 0 for no effect and ±100 for the full control effect
PMP22 txn cnf – confirmation of modulators of PMP22 gene transcription in S16 cells; shares compounds with PMP22 txn; S16 Schwann cells Pmp22-F2sN, dual luciferase, 24 h; Potency, µM (doses to about 57.5 µM), without a hit: at the highest dose activity change, negative = inhibition, hits mostly inhibitors; 22% of 690 active; active = clear falling dose curves in both reporters; inconclusive = both reporters move, but less clearly or upward; inactive = either reporter flat; the % is the FLuc reporter signal; also: potency is read from the fitted curve at half-maximal effect
Starred values were filed as active, the others as inactive; i = inactive; ? = inconclusive; · = no result given. Rows were chosen to be rich in hits. Some 3% of all compounds tested hit in one or more screens of this group. Unless noted, calls follow the shape of the dose curve; as a rule, active = well fitted curve in the direction sought with a large enough effect; inconclusive = small, poorly fitted or top-dose-only effect, or another doubt; inactive = no such curve, though single readings can be large; an effect the other way counts as inactive or inconclusive.

SMILES | pS6 MEF inh | OvCa metastasis | PMP22 txn | p53null 39C kill | S16 F2sN tox | p53null 32C kill | others
CCOc1ccccc1Nc1sc(C(=O)c2ccc(Cl)cc2)c(N)c1C#N | -3% | 13% | 15µM* | 11% | 1% | -7% | NLuc saturating=0%;NLuc Km ctr=4%;FLuc counter=-2%;S16 F2sN tox cnf=1%;PMP22 txn cnf=-2%
COc1ccc(Nc2cc(-c3cnc(N)nc3)nc(N3CCOCC3)n2)cn1 | · | -15% | · | · | · | ·
Cc1ccc(CNC(=O)CSc2nc3ccsc3c(=O)n2-c2ccc(Br)cc2)cc1 | -5% | 15% | ? | 5% | 4% | 7%
Cc1cccc(NS(=O)(=O)c2ccc3[nH]c4c(c3c2)CCCCCC4)c1 | 13µM* | -13% | ? | -9% | ? | 65%
Cc1cnc(Nc2ccc(CN3CCOCC3)cc2)nc1Nc1cccc(S(=O)(=O)NC(C)(C)C)c1 | · | -23% | · | · | · | ·
Cc1ccc(S(=O)(=O)Nc2ccc(-c3cn4ccc(C)cc4n3)cc2)cc1 | · | · | · | 8% | · | ·
CCCCCCCCOc1ccccc1C(=O)Nc1ccc(C(=O)OCC[N+](C)(CC)CC)cc1 | · | -4% | · | · | · | ·
CCNC(=O)CCCC=CC[C@@H]1[C@H](C=CC(O)CCc2ccccc2)[C@@H](O)C[C@@H]1O (stereo partly specified) | · | 2% | · | · | · | ·
COc1ccc(CNC(=O)c2ccc3c(c2)N=C(C)c2c(C)ccc(C)c2S3)cc1 | 1% | -1% | ? | 52% | 15% | 23%
COc1cccc(OC)c1-c1cc(C(=O)NC2(C(=O)O)C3CC4CC(C3)CC2C4)nn1-c1ccnc2cc(Cl)ccc12 (stereo unspecified) | · | 13% | · | · | · | ·
C=CCc1c(C)nc2nc(SCC(=O)Nc3ccc(C)c(C)c3)nn2c1C | 10µM* | -23% | ? | -4% | ? | -6%
COc1ccc(Cn2c(SCC(N)=O)nc3c(sc4ccccc43)c2=O)cc1 | -6% | i | 12µM* | 0% | ? | -15% | NLuc saturating=-6%;NLuc Km ctr=-2%;FLuc counter=10%;S16 F2sN tox cnf=27µM*;PMP22 txn cnf=?
Cc1ccc2c(c1)C(=O)C(=O)N2Cc1ccc(OCCC(C)C)cc1 | -13% | ? | 4.6µM* | ? | -12% | 20% | NLuc saturating=-11%;NLuc Km ctr=1%;FLuc counter=-8%;S16 F2sN tox cnf=-6%;PMP22 txn cnf=12µM*
COc1ccc(C2CC(=O)N(CC(=O)Nc3cccc(C)c3C)c3ccccc3S2)cc1OC (stereo unspecified) | -7% | 5% | 12µM* | -1% | -6% | 8% | NLuc saturating=?;NLuc Km ctr=?;FLuc counter=2%;S16 F2sN tox cnf=-16%;PMP22 txn cnf=-38%
Cc1ccccc1-n1c(SCC(=O)c2ccccc2)nnc1-c1ccc(F)cc1 | ? | -7% | 18µM* | 2% | ? | 55% | NLuc saturating=1.4µM*;NLuc Km ctr=1.7µM*;FLuc counter=4%;S16 F2sN tox cnf=-4%;PMP22 txn cnf=?
COc1ccccc1N1CCN(C(=O)CSc2nc(-c3ccc(C(C)C)cc3)no2)CC1 | 0% | -1% | ? | ? | 0% | ?
Cc1[nH]c2ccccc2c1C1(O)C(=O)N(Cc2ccccc2)c2ccc(Cl)cc21 (stereo unspecified) | ? | -16% | 16µM* | ? | 10% | 28% | NLuc saturating=-14%;NLuc Km ctr=?;FLuc counter=4%;S16 F2sN tox cnf=?;PMP22 txn cnf=?
CC(=O)c1ccc(NC(=O)CSC2=Nc3ccccc3N=C(c3ccc(F)cc3)C2)cc1 | 4% | 16% | 15µM* | 41% | ? | -5% | NLuc saturating=?;NLuc Km ctr=?;FLuc counter=0%;S16 F2sN tox cnf=-6%;PMP22 txn cnf=?
CCc1ccc(C(=O)Nc2cc(CN3CCN(C)CC3)cc(C(F)(F)F)c2)cc1C#Cc1cnc2ccnn2c1 | · | 2% | · | · | · | ·
COc1cc(C(=O)NCC(c2cccnc2)N2CCN(c3ccc(F)cc3)CC2)cc(OC)c1OC (stereo unspecified) | 3% | 1% | 7% | 16µM* | 10% | -22%
O=C(NCc1ccccc1Cl)C1CCN(S(=O)(=O)c2ccc3c(c2)CCCN3C(=O)C2CCC2)CC1 | -3% | -12% | 8.5µM* | -14% | ? | 0% | NLuc saturating=-15%;NLuc Km ctr=5%;FLuc counter=-3%;S16 F2sN tox cnf=-15%;PMP22 txn cnf=-20%
Nc1nc(Cl)nc2c1ncn2[C@@H]1O[C@H](CO)[C@@H](O)[C@H]1F | · | -3% | · | · | · | ·
CCC(C(=O)NCCc1ccc(OC)c(OC)c1OC)n1nc(C)c2sc3ccccc3c2c1=O (stereo unspecified) | 1% | 0% | ? | 1% | ? | -11%
Cc1ccc(NC(=O)CSc2nc3n[nH]c(C)c3c(=N)n2-c2ccccc2C)cc1C | -4% | -7% | 17µM* | 13% | -2% | -7% | NLuc saturating=?;NLuc Km ctr=?;FLuc counter=8%;S16 F2sN tox cnf=-10%;PMP22 txn cnf=-39%
COc1ccc(-c2nc3ccccc3n2Cc2ccc(C(C)C)cc2)cc1 | -11% | i | -18% | ? | ? | 9%
SMILES | pS6 MEF inh | OvCa metastasis | PMP22 txn | p53null 39C kill | S16 F2sN tox | p53null 32C kill | others
Cn1c(=O)c2c(nc(NCc3ccccc3)n2Cc2ccc(Cl)c(Cl)c2)n(C)c1=O | -12% | -3% | 14µM* | -15% | -24% | ? | NLuc saturating=-9%;NLuc Km ctr=?;FLuc counter=-2%;S16 F2sN tox cnf=-25%;PMP22 txn cnf=?
COc1ccc(-c2noc(CSc3nnc(-c4ccncc4)n3-c3cccc(C)c3)n2)cc1OC | 1% | 5% | 10µM* | ? | -3% | -8% | NLuc saturating=?;NLuc Km ctr=?;FLuc counter=-12%;S16 F2sN tox cnf=-16%;PMP22 txn cnf=-57%
Cc1cc(Nc2ccc(C(C)C)cc2)nc(-n2nc(C)cc2C)n1 | -24% | -17% | ? | 31% | ? | 7%
CN(C)CCN1C(=O)c2cccc3cc(N)cc(c23)C1=O | · | 11% | · | · | · | ·
CCc1ccc(CNc2ncc(-c3cccc(OC)c3)n2C)cc1 | 13µM* | 5.6µM* | ? | -21% | ? | -19% | NLuc saturating=-9%;NLuc Km ctr=-7%;FLuc counter=-10%;S16 F2sN tox cnf=?;PMP22 txn cnf=?
CCOc1ccc(CCNC(=O)c2c(C)oc3ncn(CC(C)C)c(=O)c23)cc1 | 5% | 11% | 20µM* | -29% | 2% | -5% | NLuc saturating=?;NLuc Km ctr=2%;FLuc counter=?;S16 F2sN tox cnf=2%;PMP22 txn cnf=-32%
CN(C1CCCCC1)S(=O)(=O)c1ccc2c(c1)c(=O)c(C(=O)NCc1ccc(Cl)cc1)cn2C | 0% | -7% | ? | -8% | -1% | 1% | NLuc saturating=-1%;NLuc Km ctr=7%;FLuc counter=7%;S16 F2sN tox cnf=-11%;PMP22 txn cnf=-31%
Cc1ccccc1CNC(=O)C1CCCN(c2nnc(-n3c(C)ccc3C)s2)C1 (stereo unspecified) | -10% | 13% | 16µM* | 0% | ? | 7% | NLuc saturating=-10%;NLuc Km ctr=?;FLuc counter=0%;S16 F2sN tox cnf=7%;PMP22 txn cnf=-37%
